According to PubChem BioAssay AID1159580 (chemical genetic matrix, 2015):
The whole screen tested about 5,500 compounds, of which about 2,000 (36%) were called active. Not shown: some 18% with an inconclusive outcome. Rule as the data show it: active = normalized growth mostly below about 0.91 (no sharp cut-off); inconclusive = no clear call, values can overlap the other calls; inactive = mostly above about 0.92. This is one part of the list.

Experiment: chemical genetic growth profiling, strain panel (AID 1159580);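 also: tested at 20 µM; growth read once vehicle control cultures reached saturation at 30 °C; 1 = growth at the plate median or of vehicle wells; lower values mean less growth of the strain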
Conditions: growth OD

Measured: normalized growth

Nc1ccc(S(=O)(=O)Nc2cnc3ccccc3n2)cc1
inactive: S. cerevisiae deletion strains, locus YJR075W, strain HOC1, stronger effect = lower value 0.982 | S. cerevisiae deletion strains, locus YKL009W, strain mrt4, stronger effect = lower value 0.971 | S. cerevisiae deletion strains, locus YKL068W, stronger effect = lower value 0.985 | S. cerevisiae deletion strains, locus YKL085W, strain MDH1 (second series), stronger effect = lower value 0.98 | S. cerevisiae deletion strains, locus YKL085W, strain MDH1, stronger effect = lower value 0.98 | S. cerevisiae deletion strains, locus YKL160W, strain elf1, stronger effect = lower value 1.01 | S. cerevisiae deletion strains, locus YKL190W, strain CNB1, stronger effect = lower value 0.976 | S. cerevisiae deletion strains, locus YKR001C, strain vps1, stronger effect = lower value 0.969 | S. cerevisiae deletion strains, locus YKR026C, strain gcn3, stronger effect = lower value 1.02 | S. cerevisiae deletion strains, locus YKR091W, strain srl3, stronger effect = lower value 1.01 | S. cerevisiae deletion strains, locus YLL001W, strain dnm1, stronger effect = lower value 1.02 | S. cerevisiae deletion strains, locus YLL026W, stronger effect = lower value 1.01 | S. cerevisiae deletion strains, locus YLL041C, strain sdh2, stronger effect = lower value 1 | S. cerevisiae deletion strains, locus YLR027C, strain aat2, stronger effect = lower value 1.01 | S. cerevisiae deletion strains, locus YLR039C, strain RIC1, stronger effect = lower value 0.959 | S. cerevisiae deletion strains, locus YLR058C, strain SHM2, stronger effect = lower value 0.971 | S. cerevisiae deletion strains, locus YLR102C, strain apc9, stronger effect = lower value 0.992 | S. cerevisiae deletion strains, locus YLR113W, strain HOG1, stronger effect = lower value 0.967 | S. cerevisiae deletion strains, locus YLR221C, strain rsa3, stronger effect = lower value 0.995 | S. cerevisiae deletion strains, locus YLR258W, strain gsy2, stronger effect = lower value 1.01 | S. cerevisiae deletion strains, locus YLR262C, strain YPT6 (second series), stronger effect = lower value 1.02 | S. cerevisiae deletion strains, locus YLR262C, strain YPT6, stronger effect = lower value 0.964 | S. cerevisiae deletion strains, locus YLR268W, strain sec22, stronger effect = lower value 0.904 | S. cerevisiae deletion strains, locus YLR320W, strain mms22, stronger effect = lower value 1.01 | S. cerevisiae deletion strains, locus YLR330W, strain CHS5, stronger effect = lower value 0.995 | S. cerevisiae deletion strains, locus YLR342W, strain FKS1 (second series), stronger effect = lower value 1.02 | S. cerevisiae deletion strains, locus YLR342W, strain FKS1, stronger effect = lower value 1.01 | S. cerevisiae deletion strains, locus YLR357W, strain rsc2, stronger effect = lower value 0.995 | S. cerevisiae deletion strains, locus YLR370C, strain arc18, stronger effect = lower value 1.03 | S. cerevisiae deletion strains, locus YLR371W, strain rom2, stronger effect = lower value 0.984 | S. cerevisiae deletion strains, locus YLR384C, strain iki3, stronger effect = lower value 1.01 | S. cerevisiae deletion strains, locus YLR418C, strain cdc73, stronger effect = lower value 0.979 | S. cerevisiae deletion strains, locus YML016C, strain PPZ1, stronger effect = lower value 0.996 | S. cerevisiae deletion strains, locus YML032C, strain rad52, stronger effect = lower value 0.979 | S. cerevisiae deletion strains, locus YML120C, strain ndi1, stronger effect = lower value 1.02 | S. cerevisiae deletion strains, locus YML124C, strain tub3, stronger effect = lower value 0.978 | S. cerevisiae deletion strains, locus YMR058W, strain fet3, stronger effect = lower value 1.02 | S. cerevisiae deletion strains, locus YMR078C, strain ctf18, stronger effect = lower value 0.974 | S. cerevisiae deletion strains, locus YMR125W, strain sto1, stronger effect = lower value 1.03 | S. cerevisiae deletion strains, locus YMR129W, stronger effect = lower value 1.02 | S. cerevisiae deletion strains, locus YMR205C, strain PFK2, stronger effect = lower value 1.02 | S. cerevisiae deletion strains, locus YMR223W, strain ubp8, stronger effect = lower value 1 | S. cerevisiae deletion strains, locus YMR231W, strain pep5, stronger effect = lower value 1.01 | S. cerevisiae deletion strains, locus YMR263W, strain SAP30, stronger effect = lower value 0.978 | S. cerevisiae deletion strains, locus YMR307W, strain GAS1, stronger effect = lower value 1.1 | S. cerevisiae deletion strains, locus YNL067W, strain RPL9B, stronger effect = lower value 0.977 | S. cerevisiae deletion strains, locus YNL071W, strain lat1, stronger effect = lower value 1.02 | S. cerevisiae deletion strains, locus YNL153C, strain GIM3, stronger effect = lower value 0.962 | S. cerevisiae deletion strains, locus YNL183C, strain NPR1, stronger effect = lower value 0.921 | S. cerevisiae deletion strains, locus YNL209W, strain ssb2, stronger effect = lower value 1.02 | S. cerevisiae deletion strains, locus YNL233W, strain BNI4, stronger effect = lower value 0.984 | S. cerevisiae deletion strains, locus YNL248C, strain rpa49, stronger effect = lower value 1.02 | S. cerevisiae deletion strains, locus YNL250W, strain rad50, stronger effect = lower value 0.98 | S. cerevisiae deletion strains, locus YNL271C, strain bni1, stronger effect = lower value 0.985 | S. cerevisiae deletion strains, locus YNL298W, strain CLA4, stronger effect = lower value 0.988 | S. cerevisiae deletion strains, locus YNL307C, strain MCK1, stronger effect = lower value 0.983 | S. cerevisiae deletion strains, locus YNL322C, strain KRE1 (second series), stronger effect = lower value 0.997 | S. cerevisiae deletion strains, locus YNL322C, strain KRE1, stronger effect = lower value 0.992 | S. cerevisiae deletion strains, locus YNR049C, strain mso1, stronger effect = lower value 1.01 | S. cerevisiae deletion strains, locus YNR052C, strain pop2, stronger effect = lower value 0.987 | S. cerevisiae deletion strains, locus YOL006C, strain TOP1, stronger effect = lower value 0.997 | S. cerevisiae deletion strains, locus YOL012C, strain htz1 1.64 | S. cerevisiae deletion strains, locus YOL147C, strain pex11, stronger effect = lower value 0.988 | S. cerevisiae deletion strains, locus YOR001W, strain rrp6, stronger effect = lower value 1.02 | S. cerevisiae deletion strains, locus YOR061W, strain CKA2, stronger effect = lower value 0.961 | S. cerevisiae deletion strains, locus YOR069W, strain VPS5, stronger effect = lower value 0.995 | S. cerevisiae deletion strains, locus YOR070C, strain gyp1, stronger effect = lower value 1.01 | S. cerevisiae deletion strains, locus YOR080W, strain dia2, stronger effect = lower value 1.02 | S. cerevisiae deletion strains, locus YOR083W, strain WHI5, stronger effect = lower value 0.99 | S. cerevisiae deletion strains, locus YOR106W, strain vam3, stronger effect = lower value 1.03 | S. cerevisiae deletion strains, locus YOR136W, strain idh2, stronger effect = lower value 0.98 | S. cerevisiae deletion strains, locus YOR144C, strain elg1, stronger effect = lower value 0.977 | S. cerevisiae deletion strains, locus YOR184W, strain ser1, stronger effect = lower value 0.98 | S. cerevisiae deletion strains, locus YOR231W, strain MKK1, stronger effect = lower value 0.975 | S. cerevisiae deletion strains, locus YOR265W, strain rbl2, stronger effect = lower value 1.01 | S. cerevisiae deletion strains, locus YOR270C, strain vph1, stronger effect = lower value 1.02 | S. cerevisiae deletion strains, locus YOR290C, strain snf2, stronger effect = lower value 0.998 | S. cerevisiae deletion strains, locus YOR316C, strain cot1, stronger effect = lower value 0.969 | S. cerevisiae deletion strains, locus YPL051W, strain arl3, stronger effect = lower value 1 | S. cerevisiae deletion strains, locus YPL055C, strain LGE1, stronger effect = lower value 0.94 | S. cerevisiae deletion strains, locus YPL078C, strain atp4, stronger effect = lower value 1.02 | S. cerevisiae deletion strains, locus YPL106C, strain sse1, stronger effect = lower value 1.03 | S. cerevisiae deletion strains, locus YPL240C, strain hsp82, stronger effect = lower value 1.02 | S. cerevisiae deletion strains, locus YPL256C, strain CLN2, stronger effect = lower value 0.96 | S. cerevisiae deletion strains, locus YPR119W, strain clb2, stronger effect = lower value 0.986 | S. cerevisiae deletion strains, locus YPR141C, strain kar3, stronger effect = lower value 0.972 | S. cerevisiae deletion strains, locus YPR163C, strain tif3, stronger effect = lower value 0.989 | S. cerevisiae deletion strains, locus YPR167C, strain met16, stronger effect = lower value 0.987 | S. cerevisiae deletion strains, strain wtn01, stronger effect = lower value 0.991 | S. cerevisiae strains, strain wild type, stronger effect = lower value 0.986
